Data on 105 compounds can be found in ChEMBL document CHEMBL3988442, “University of Dundee, Small-Polar-MMV Screening Library” (2021).

Out of some 48,000 compounds screened, about 13,000 (27%) showed an effect of 50% or more. This is one part of the list.

This test has as its system Wolbachia pipientis. As to the kind of experiment: Anti-Wolbachia Cell-Based Screen. Type of test: functional. Details: scale not given: in the data most compounds retested in dose-response had high values. As to conditions: 5 µM.
Take `Cc1cc(C)n(CC2CCCN2C(=O)Cc2csc(C)n2)n1` (stereo not given): the “Percent Effect” value turned out to be -5.348%.
For `Cc1cccc(C(=O)N2CCCN(CCCSCC#N)CC2)c1` the value was 95.07%; for `Cc1noc(C)c1CN1CC2(CCN(C(=O)c3ccoc3C)C2)CC1=O` (stereo not given), -6.391%.
For `O=C(CCn1ccc2cc(Br)ccc21)/N=c1\[nH]nc(C2CCCO2)s1` (stereo not given) the value was 98.02%; for `CC(C)C(C)N(C)Cc1nnc(-c2ccc(Br)s2)o1` (stereo not given), 27.84%.
For `COCC1CC2(CCN(C(=O)c3ccc(C)nc3)CC2)CO1.O=C(O)C(F)(F)F` (stereo not given) the value was -3.949%; for `Cc1nc(CCC(=O)NCC(N)=O)cc(C2CCNCC2)n1`, 128.9%; for `CC(C#N)NS(=O)(=O)c1ccc2c(c1)N(C)CCC2` (stereo not given), -3.388%.
Take `COc1ccc(CN(CC2CCCO2)c2nc3c(s2)c(C)nn3C)cc1` (stereo not given): the “Percent Effect” value is -25.43%.
As for `CN(Cc1cn2c(n1)CN(C1CCOCC1)CC2)Cc1ccco1.O=C(O)C(F)(F)F.O=C(O)C(F)(F)F`, the “Percent Effect” value is listed as 4.973%.
`O=C(c1ccc2[nH]nnc2c1)N1CC[C@H](O)[C@]2(CCCO2)C1`: the “Percent Effect” value came to 85.31%.
Turning to `COc1cccc([C@@H]2CN(C(=O)c3ccc(C)cc3O)C[C@H]2C(=O)O)c1`, the “Percent Effect” value was determined as 2.23%.
For `Cc1ccc(-c2cccc(-c3ccn(CCN4CCCC4)n3)c2)nn1` the value was -8.933%; for `Cc1nc(C(C)C)sc1C(=O)N1CCC(N2CCSCC2)CC1`, 96.22%; for `COc1ccccc1Oc1ncccc1CNC(=O)CN1CCCC1=O`, -22.72%.
The same measure for `Cc1cc(C)cc(C(C)NC(=O)c2ccc(CS(C)(=O)=O)o2)c1` (stereo not given): -2.298%.
The same measure for `CC(C)[C@H]1CN(S(C)(=O)=O)C[C@@H]1NC(=O)c1ccnc(N)c1`: -108.5%; for `CC[C@@H](C)[C@@H](N)C(=O)Nc1cccc(-c2cnc(N(C)CCO)nc2)c1`: 118.1%.
For `CCOCCCNC(=O)C1(C)CCC(=O)N1c1ccccc1OC` (stereo not given), the “Percent Effect” value was 128.9%.
In the case of `CC(C)N1CCC(Cc2cncc(-c3ccccc3C(=O)O)n2)C1` (stereo not given), the “Percent Effect” value worked out at 128.5%.
As for `CCc1ccc(CNC2(c3ccc(F)cc3)CCOCC2)o1`, the “Percent Effect” value is listed as 6.225%.
The same measure for `Cc1cc(C)n(CC2CCCCN2CC(=O)Nc2nnc(C)s2)n1` (stereo not given): -11.09%; for `O=C(NCCc1[nH]nc2c1CCCC2)C1CCCN(Cc2ccco2)C1` (stereo not given): 3.369%.
For `N#Cc1cccc(N2CCC(CO)(CCc3ccccc3)CC2)n1`, the “Percent Effect” value was -13.62%.
The same measure for `O=C(CN1CCc2cncnc2C1)NC(C1CC1)C1CC1`: 0.03163%; for `CC[C@@H](CO)Nc1cc(-c2cn[nH]c2)ncn1`: 98.52%; for `O=C1NC(=O)c2c3c(nc(O)c21)CCCC3`: 98.35%.
Turning to `Cn1c(C(F)(F)F)nn(CCNC(=O)Nc2ccccc2F)c1=O`, the “Percent Effect” value is recorded as 4.89%.
For `CN1CC[C@H]2CN(C(=O)c3ccc4sc5c(c4c3)CCNC5=O)C[C@H]21` the value was 3.711%; for `COc1ncccc1C1CC(=O)NCc2nc3sccn3c21` (stereo not given), -19.07%.
As for `COc1cc(Cl)cc(C(=O)N2CCC3(CC2)CNC(=O)C3)c1`, the “Percent Effect” value is given as -6.802%.
For `O=C(NC1CCCC1)c1nc2c(o1)CN(C(=O)CCO)C2` the value was 3.342%.
The same measure for `c1c(CN2CCOCC2)nc2n1CCN(CC1CC1)C2`: 101.8%.
The same measure for `CSCCC(=O)N1CCCCC1CCn1cccn1` (stereo not given): -3.819%; for `CCN1CC(CN(C)Cc2nc(-c3cccc(C)c3)oc2C)CC1=O` (stereo not given): 105.1%; for `CCC(C)(C)NC(=O)c1scnc1Cl`: 6.107%.
Consider `CCc1nc(N2CCCC(CCCOC)C2)c2cnn(C)c2n1` (stereo not given), for which the “Percent Effect” value is on record as 108.6%.
For `Cc1cccc(COC[C@@H]2CC[C@H]3[C@H](CCN3C(=O)CC3CC3)O2)n1.O=C(O)C(F)(F)F` the value was -1.291%.
The same measure for `CN(C)c1ncnc2c1CCN(c1cccc(F)c1)CC2`: -12.67%.
Turning to `Cc1cc2ccccc2n1CCC(=O)N1CCCC1Cn1cccn1` (stereo not given), the “Percent Effect” value was determined as -4.808%.
The same measure for `Nc1cc(-c2c[nH]nc2C2CCCN2CCCc2ccccc2)ccn1` (stereo not given): 114.8%; for `CCN(C)C[C@H]1CC[C@@H](Cc2ccc3c(cnn3C)c2)O1`: -8.878%.
The same measure for `CC(=O)N(Cc1noc(C)n1)C1CCN(Cc2ccc(C#N)cc2)C1` (stereo not given): 102.5%.
Take `CCNC(=O)c1cc(OC)c2cc(F)cc(C)c2n1`: the “Percent Effect” value is 114.2%.
The same measure for `Cc1nnsc1CN(C)C(=O)CN1CC2(CCNCC2)OC1=O`: -6.607%; for `CSCc1nc(CNC(=O)c2cnn(C(C)C)c2)cs1`: -8.764%; for `NC(=O)[C@@H]1Cc2ccccc2CN1S(=O)(=O)N1CCCCCC1`: 103%.
The same measure for `COc1ccc(C(=O)NCC(C)(O)CCc2ccccc2)cc1` (stereo not given): -2.442%; for `O=C1COc2cccc(OCc3ccccn3)c2N1`: -1.975%; for `CN1CCCC(C(=O)N2CCC(Oc3ncccn3)CC2)C1` (stereo not given): 16.76%.
The same measure for `Cc1cc(CC(=O)NC2CCCN(Cc3ccccc3)C2=O)n[nH]1` (stereo not given): 128.5%; for `CCC(C(=O)NCc1csc(N2CCOCC2)n1)n1cccn1` (stereo not given): 4.05%; for `CC(=O)N1Cc2ccccc2CC1C(=O)Nc1ccc(N(C)C)cn1` (stereo not given): -0.765%.
Take `COCCC(=O)N1Cc2cnc(Cc3ccc(OC)cc3)nc2C1`: the “Percent Effect” value was -12.22%.
On to `O=C1O[C@@H]2CN(c3ccc(Cl)cn3)C[C@@H]2N1CCc1ccc(F)cc1`, for which the “Percent Effect” value was 15.74%.
For `CC(C)COC1CCN(C(=O)c2ccc(C(F)(F)F)[nH]c2=O)CC1` the value was 17.18%; for `CCn1ccnc1CN(C)C1CCCN(CCc2ccccc2)C1` (stereo not given), 17.47%; for `Cn1ccnc1C1CCN(S(=O)(=O)c2ccc3c(c2)OCCO3)CC1`, -44.72%.
For `NC(=O)C1(c2cnccn2)CCCN1Cc1ccccn1` (stereo not given) the value was 123%.
As to `CCOc1ccccc1OC1CCN(C(=O)c2ccc(=O)[nH]n2)CC1`, the “Percent Effect” value was -11.25%.
The same measure for `CC(C)(C)c1nnc(CN2CCOC(Cn3cccn3)C2)o1` (stereo not given): -7.281%.
The same measure for `O=C(c1cccs1)N1CC(Oc2ccccc2Cl)C1`: 11.34%.
For `O=C(c1ccco1)N1Cc2cnn(CC3CC3)c2C(COCC2CC2)C1` (stereo not given) the value was 105.1%; for `Cc1ccc(CCNc2ncnc3sc4c(c23)CCNC4)o1`, 6.04%; for `O=C(NCCNc1cnccn1)N1CC=C(c2ccccc2)CC1`, -24.03%.
Turning to `CCNC(=O)[C@@H]1C[C@H](N)CN1Cc1ccc(-c2ccccc2C#N)o1`, the “Percent Effect” value was found to be 18.83%.
For the compound `Cc1ncc(-c2ccnc(SCCN(C)C)n2)c(-c2ccco2)n1`, the “Percent Effect” value came out at 91.76%.
For `CCN(CC)C(=O)CSc1ccc(C(F)(F)F)cn1` the value was 0.9721%; for `COc1ccc(OC)c2c(C)cc(N(CCO)CCO)nc12`, -7.73%.
Regarding `CN1CCN(C(=O)N2CCCC2)Cc2cccnc21`, the “Percent Effect” value came to -1.039%.
Regarding `CCN(CC)C(=O)c1c(Br)cnn1CC`, the “Percent Effect” value is listed as 113.9%.
For `O=C(O)Cc1cccc(-n2ccnc2-c2ccc(F)c(Cl)c2)c1` the value was -0.5745%.
Consider `CC(C)C(C)(CNC(=O)OC(C)(C)C)NC(=O)c1cnccn1` (stereo not given), for which the “Percent Effect” value is 1.478%.
Consider `CCC(C)N(Cc1cccnc1)Cc1ccc2c(c1)OCCO2` (stereo not given), for which the “Percent Effect” value was 9.848%.
The same measure for `Cc1ccc(CN(C(=O)C(C)S(C)(=O)=O)C2CC2)cc1C` (stereo not given): -15.47%; for `COc1ccccc1N1CCC(CNCc2cccc(C#N)c2)C1` (stereo not given): -2.203%.
On to `CC(C)[C@@H]1CN(C(=O)CCc2ccc(F)cc2)C[C@H]1C(=O)O`, for which the “Percent Effect” value is given as -26.1%.
The same measure for `CC(O)CCN(C)S(=O)(=O)Cc1ccc(Cl)c(Cl)c1` (stereo not given): 3.883%; for `O=C1CC2(CCCCN2C(=O)c2ccccc2)CN1CC1CC1` (stereo not given): 79.38%; for `O[C@H]1[C@H](n2cc(-c3ccccn3)nn2)c2ccccc2C12CCNCC2`: -37%.
The same measure for `CN(Cc1csc(-c2cccs2)n1)C(=O)CCn1ccccc1=O`: -2.021%; for `CCN(C(=O)Cc1ccc(NCc2nccn2C)cc1)c1ccccc1`: -5.228%.
The same measure for `COc1cccc(Cl)c1C(C(=O)O)N(C)Cc1c(C)n[nH]c1C` (stereo not given): -23.52%; for `COCCN(Cc1ccc(OC)nc1)Cc1cccs1`: 6.12%; for `O=C(NC1CCC(C(=O)N2CCSCC2)CC1)N1CCOCC1` (stereo not given): -2.912%.
Turning to `CN(C(=O)c1ccncc1Cl)c1ccccc1S(C)(=O)=O`, the “Percent Effect” value is on record as -0.2522%.
For `O=C([C@H]1C[C@H]2OCC[C@H]2N(C(=O)c2ccncc2)C1)N1CCCCO1` the value was 15.67%.
For the compound `CCc1cn[nH]c1C1CCCN(C(=O)c2cc(C(C)C)on2)C1` (stereo not given), the “Percent Effect” value is 3.205%.
With `Cc1nc(C)n(CC2CN(Cc3cccc(C(N)=O)c3)CCO2)n1` (stereo not given), the “Percent Effect” value is listed as -4.426%.
Regarding `CCOc1cccc2c1OCC(=O)N(c1ccc(N(C)C)cc1)C2`, the “Percent Effect” value is reported as 138.3%.
For the compound `CC1N(CC2CC2)C(=O)COC12CCN(C(=O)c1cccs1)CC2` (stereo not given), the “Percent Effect” value is 8.45%.
Consider `Cc1cncc(NCc2ccccc2N2CCOCC2)c1`, for which the “Percent Effect” value is reported as 0.5273%.
The same measure for `O=C(NCCc1coc(-c2ccc(F)cc2)n1)NC1CCC(O)CC1` (stereo not given): 2.186%; for `CC/C=C(/C)C(=O)N1CCN(C2=NCC(C)S2)CC1` (stereo not given): -1.897%; for `CN(Cc1cccs1)C(=O)CN1CCCC(Cn2cncn2)C1` (stereo not given): 104.7%.
With `Cc1nc(CNC(=O)NC2CCN(c3ncccn3)CC2)cs1`, the “Percent Effect” value came out at 78.89%.
The same measure for `CC(C)c1cc(C(=O)N(c2ccc(F)cn2)C2CCOCC2)nn1C`: -15.95%; for `CN(C)Cc1cc(C2CCCCN2S(=O)(=O)c2cccc(Cl)c2)nn1C.Cl` (stereo not given): 167.4%; for `CC(C)OCc1nn(C)c2c1CN(Cc1cccs1)CC2.O=CO`: 90.1%.
The same measure for `CN(C)CC1(O)CCCN(C(=O)Cn2nc3ccccc3n2)CC1` (stereo not given): -26.73%; for `c1ccc2[nH]c(C3CCN(Cc4noc(C5CC5)n4)CC3)cc2c1`: -4.924%.
The same measure for `COc1ccc(Br)c(C(=O)NCCNc2ccc(C(F)(F)F)cn2)c1`: 2.511%.
On to `O=c1cc(N2CCCCC2)cnn1CC(O)C(F)(F)F` (stereo not given), for which the “Percent Effect” value turned out to be 110.9%.
The same measure for `O=C(NCc1cccnc1-n1cccn1)C1CC(=O)N(CC2CC2)C1` (stereo not given): -9.395%; for `O=C(CCn1ccc2ccc(Br)cc21)/N=c1\[nH]nc(C2CCCO2)s1` (stereo not given): 100.3%.
